Our source for the PBM binding z-score values is the supplement of paper PMC6555819.

Assay in all cases: PBM binding z-score (relative to random genomic background probes); higher = stronger binding; sequences stand for … in GC…GCGATTGACAGCGTAGAATGAAGG
Experiment [1] relates to FXR:RXRa (NR concentration 270 nM, RXRa partner concentration 90 nM). The gist of the method:
(§1)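 Regression normalization was applied to scanned fluorescence from custom Agilent 4×180K protein-binding microarrays. Before scanning, arrays were incubated 1 h with ligand-free nuclear receptor dimers, and binding was detected with antibodies against each partner (one per run). Binding z-scores use the random background probes as reference.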

Experiment [2] deals with LXRa:RXRa (NR concentration 270 nM, RXRa partner concentration 90 nM). The procedure, abridged:
as §1

For experiment [3], the system named is LXRa homodimer (NR concentration 270 nM). The gist of the method: as §1
In experiment [4] the test system is LXRb:RXRa (NR concentration 270 nM, RXRa partner concentration 90 nM). The gist of the method: as §1
Experiment [5] relates to LXRb homodimer (NR concentration 270 nM). The gist of the method:
as §1

Experiment [6] concerns PPARa:RXRa (NR concentration 270 nM, RXRa partner concentration 90 nM). The procedure, abridged: as §1
Experiment [7] relates to PPARg:RXRa (NR concentration 180 nM, RXRa partner concentration 90 nM). The procedure, abridged:
as §1

Experiment [8] relates to PPARg:RXRa 270nM:90nM, anti-RXR (NR concentration 270 nM, RXRa partner concentration 90 nM). The gist of the method:
as §1

The test system of experiment [9] is PPARg:RXRa 30nM:10nM, anti-RXR (NR concentration 30 nM, RXRa partner concentration 10 nM). The procedure, abridged:
as §1

Experiment [10] relates to PPARg:RXRa 90nM:30nM, anti-RXR (NR concentration 90 nM, RXRa partner concentration 30 nM). The gist of the method:
as §1

The test system of experiment [11] is PPARg:RXRa DBDmut IVT, anti-RXR (DBD mutation: RXRa K156A/R161A, NR concentration 270 nM, RXRa partner concentration 90 nM). The gist of the method: as §1
In experiment [12] the test system is PPARg:RXRa IVT, anti-PPARg (NR concentration 270 nM, RXRa partner concentration 90 nM). The procedure, abridged:
as §1

Experiment [13] has as its system PPARg DBDmut:RXRa IVT, anti-PPARg (DBD mutation: PPARg1 K132A/R137A, NR concentration 270 nM, RXRa partner concentration 90 nM). The procedure, abridged: as §1
The test system of experiment [14] is PPARg DBDmut IVT, anti-PPARg (DBD mutation: PPARg1 K132A/R137A, NR concentration 270 nM). The gist of the method:
as §1

Experiment [15] relates to PPARg homodimer (NR concentration 180 nM). The procedure, abridged:
as §1

Experiment [16] deals with PXR:RXRa (NR concentration 270 nM, RXRa partner concentration 90 nM). The gist of the method:
as §1

Experiment [17] deals with PXR homodimer (NR concentration 270 nM). The gist of the method: as §1
Experiment [18] deals with RARa:RXR (NR concentration 270 nM, RXRa partner concentration 90 nM). The procedure, abridged: as §1
The test system of experiment [19] is RARa homodimer (NR concentration 270 nM). The procedure, abridged:
as §1

Experiment [20] has as its system RARb:RXRa (NR concentration 270 nM, RXRa partner concentration 90 nM). The gist of the method: as §1

For the sequence CCGAGTAGGTAATGGGGCATTCAGGCAACGGTGA, the PBM binding z-score in [1] was -0.324; in experiment [2], -0.287; in experiment [3], -0.342; in experiment [4], -0.153; in experiment [5], -0.666; in [6] it was 1.73. Further, the PBM binding z-score in [7] amounted to 3.13; in experiment [8], 4.63; in [9], 2.99; in [10] it was 4.57; in experiment [11] it was 3.06; in experiment [12], 3.08. The PBM binding z-score was -0.988 in experiment [13]; -0.54 in experiment [14]; 0.397 in experiment [15]; -0.417 in experiment [16]; -0.151 in [17]; -0.249 in experiment [18]. For the same sequence, the PBM binding z-score was -0.452 in experiment [19] and 0.118 in experiment [20].

Turning to TATTGTAGATCAAGCAGGTTAAGAAAGCCTGAGT, the PBM binding z-score in [1] is -0.385; in experiment [2], 0.0261; in experiment [3], -0.0497; in experiment [4] it was -0.0709; in [5] it was 0.0382; in [6], 0.359. Also, the PBM binding z-score in [7] was -0.08; in experiment [8], 0.334; in experiment [9], 0.0668; in experiment [10] it was 0.218; in experiment [11], 0.302; in [12] it was 1.02. Further, the PBM binding z-score in experiment [13] is 0.542; in [14], 0.816; in [15], 0.0743; in experiment [16], 0.218; in experiment [17] it was -0.248; in experiment [18], 0.378. Also, the figures for the PBM binding z-score in experiment [19] and in experiment [20] were 0.348 and -0.0192, respectively.

For the sequence AATACAGGGTCACCGTAGGCCAGAGTACGCACAG, the PBM binding z-score in experiment [1] worked out at 7.2; in experiment [2] it was 6.43; in experiment [3] it was 1.2; in experiment [4], 4.96; in experiment [5], 0.78; in [6] it was 6.14. Besides, the PBM binding z-score was 7.71 in experiment [7]; 6.83 in experiment [8]; 3.15 in [9]; 5.65 in experiment [10]; 3.34 in experiment [11]; 4.88 in experiment [12]. In addition, the PBM binding z-score in experiment [13] was 1.63; in experiment [14] it was 0.332; in experiment [15], 2.04; in [16] it was 4.97; in experiment [17], 0.366; in experiment [18], 5.28. Besides, the PBM binding z-score in experiment [19] was found to be 0.752; in [20], 4.8.

In the case of TCTTGTAGGTCAGCAGGTTAAGAAAGCTGGCCAA, the PBM binding z-score in experiment [1] is 3.31; in [2], 2.55; in experiment [3] it was 0.186; in experiment [4] it was 2.16; in experiment [5] it was 0.418; in experiment [6] it was 4.35. In addition, the PBM binding z-score in experiment [7] worked out at 6.77; in experiment [8], 5.91; in experiment [9], 4.19; in experiment [10] it was 5.71; in [11], 6.85; in experiment [12], 7.39. In addition, the PBM binding z-score in [13] is 2.94; in experiment [14] it was 2.48; in experiment [15], 2.31; in experiment [16] it was 1.95; in experiment [17], -0.0454; in experiment [18], 2.84. Further, the results for the PBM binding z-score in [19] and in experiment [20] were 0.787 and 3.91, respectively.

Consider GCTTACGGCTCAAAGGTTATAGCATGAATAGAAT, for which the PBM binding z-score in [1] is 0.876; in [2] it was 1.45; in [3] it was 0.0597; in experiment [4], 1.7; in experiment [5] it was -0.639; in experiment [6], 2.62. For the same sequence, the PBM binding z-score in experiment [7] was 2.18; in [8] it was 3.88; in [9], 1.46; in experiment [10], 3.1; in experiment [11], -0.386; in experiment [12], 0.149. In addition, the PBM binding z-score in experiment [13] is -0.0168; in [14], 0.142; in experiment [15], 0.0753; in experiment [16] it was 1.47; in [17], -0.195; in experiment [18], 2.06. The figures for the PBM binding z-score in [19] and in experiment [20] were 0.137 and 1.21, respectively.

For the sequence CCAGACAGGTGAGAAGGTAACTCTGCCTCGATTA, the PBM binding z-score was 0.00014 in experiment [1]; 0.0948 in experiment [2]; -0.229 in experiment [3]; 0.114 in experiment [4]; -0.103 in experiment [5]; 0.793 in experiment [6]. The PBM binding z-score in experiment [7] was 0.466; in experiment [8], 0.906; in [9] it was -0.293; in [10] it was 0.346; in experiment [11] it was 1.34; in experiment [12] it was 0.644. For the same sequence, the PBM binding z-score in experiment [13] was -0.0545; in experiment [14], -0.239; in experiment [15] it was 0.832; in experiment [16] it was 0.051; in experiment [17] it was 0.394; in experiment [18], 0.441. The PBM binding z-score in experiment [19] was -0.197; in experiment [20], 0.638.
